# In PubChem BioAssay (EPA / NIEHS):
# The source made the active and inactive calls. Rule for the calls: active = hit-call score of the fitted dose curve at least 0.9, where 1 is the maximum; inconclusive = response in the unintended direction; inactive = score below 0.9.
# Target: rat CYP3A2, Cyp3a2 (gene 266682) (UniProt P05183)
# Test: NVS_ADME_rCYP3A2: NovaScreen (NVS) CYP450-related Enzyme Activity (ADME) Assay for rat CYP3A2 (AID 2283128)
# Experimental: NVS_ADME_rCYP3A2 is a biochemical, single-readout assay that uses extracted gene-proteins in a cell-free assay. Measurements were taken 0.5 hour after chemical dosing in a 96-well plate.NVS_ADME_rCYP3A2 is one of one assay component(s) measured or calculated from the NVS_ADME_rCYP3A2 assay. It is designed to make measurements of enzyme activity, a form of enzyme reporter, as detected with fluorescence intensity signals by Fluorescence technology.Data from the assay component NVS_ADME_rCYP3A2 was analyzed into 1 assay endpoint. This assay endpoint, NVS_ADME_rCYP3A2, was analyzed in the positive analysis fitting direction relative to Acetonitrile as the negative control and baseline of activity. Using a type of enzyme reporter, loss-of-signal activity can be used to understand changes in the enzymatic activity as they relate to the gene Cyp3a2. Furthermore, this assay endpoint can be referred to as a primary readout, because this assay has produced multiple assay endpoints where this one serves a enzymatic activity function. To generalize the intended target to other relatable targets, this assay endpoint is annotated to the cyp intended target family, where the subfamily is xenobiotic metabolism.
# Binding assays used specific radioligands (tritiated, iodinated) with non-radioactive competitive displacement ligands in agonist or antagonist protocols (as indicated) and various reference compounds and inhibitors to titrate specific binding to receptors and transporters. Most enzyme assays (CYPs, kinases, phosphatases, proteases, HDACs) used recombinant protein and specific substrates (fluorescence mostly, some colorimetric and radioactive) and inhibitors, followed by a biochemical separation of substrate and product. All assays for the biochemical HTS were initially run in duplicate at a single concentration (10 uM for CYP450 assays and 25 uM for all others). Assay-chemical combinations meeting a pre-defined threshold (e.g., 30% inhibition and other criteria defined below) were then run in singleton concentration-response format with maximum concentration of 20 uM for CYPs and 50 uM for all others. Each assay was run with positive and negative controls, and concurrent controls on every plate. The follow-up (secondary) screen tested active chemical-pairs in concentration series, as well as a few additional assays not tested in the primary screen, some selected negative inactives, and several cases re-run in the concentration series for confirmatory purposes.
# Chain of rat CYP3A2, Cyp3a2 (gene 266682) (P05183 whole entry, looked up): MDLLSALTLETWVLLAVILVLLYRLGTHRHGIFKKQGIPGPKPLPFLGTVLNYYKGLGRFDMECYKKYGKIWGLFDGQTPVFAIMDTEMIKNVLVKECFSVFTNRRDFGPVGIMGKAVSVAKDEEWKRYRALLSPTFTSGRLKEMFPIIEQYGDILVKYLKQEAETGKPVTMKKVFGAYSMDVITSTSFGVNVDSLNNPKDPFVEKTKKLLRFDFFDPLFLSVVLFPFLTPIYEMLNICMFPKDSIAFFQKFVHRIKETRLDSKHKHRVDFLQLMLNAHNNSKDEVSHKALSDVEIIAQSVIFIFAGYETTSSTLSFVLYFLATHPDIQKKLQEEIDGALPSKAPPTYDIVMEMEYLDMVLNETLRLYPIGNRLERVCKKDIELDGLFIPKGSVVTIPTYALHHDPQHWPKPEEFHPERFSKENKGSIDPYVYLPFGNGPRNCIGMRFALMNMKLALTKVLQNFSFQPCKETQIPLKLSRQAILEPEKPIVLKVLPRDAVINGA
row,Structure (SMILES),AC50
1,CCCCC(O)(Cn1cncn1)c1ccc(Cl)cc1Cl (stereo unspecified),1600 nM (active)
2,COC(=O)NC(=S)Nc1ccccc1NC(=S)NC(=O)OC,7250 nM (active)
3,Cc1ccc(N=CN(C)C=Nc2ccc(C)cc2C)c(C)c1,1230 nM (active)
4,COP(=S)(OC)SCn1nnc2ccccc2c1=O,393 nM (active)
5,CC1(C)CCC(=Cc2ccc(Cl)cc2)C1(O)Cn1cncn1 (stereo unspecified),225 nM (active)
6,CCCCC(C#N)(Cn1cncn1)c1ccc(Cl)cc1 (stereo unspecified),2960 nM (active)
7,CO/N=C(/C1=NOCCO1)c1ccccc1Oc1ncnc(Oc2ccccc2Cl)c1F,1180 nM (active)
8,CCN(CC)C(=O)C(C)Oc1cccc2ccccc12 (stereo unspecified),5340 nM (active)
9,C=CCOC(=O)C(C)(C)OC(=O)c1cc(-n2c(=O)cc(C(F)(F)F)n(C)c2=O)ccc1Cl,407 nM (active)
10,CCOc1cc(C(C)(C)C)ccc1C1COC(c2c(F)cccc2F)=N1 (stereo unspecified),2180 nM (active)
11,CCOP(=S)(OCC)Oc1nc(Cl)n(C(C)C)n1,1140 nM (active)
12,COP(=S)(OC)Oc1ccc([N+](=O)[O-])c(C)c1,4290 nM (active)
13,COC(=O)c1c(C(F)F)nc(C(F)(F)F)c(C2=NCCS2)c1CC(C)C,5420 nM (active)
14,CC(C)=CC1C(C(=O)OCc2coc(Cc3ccccc3)c2)C1(C)C (stereo unspecified),7040 nM (active)
15,CCNP(=S)(OC)O/C(C)=C/C(=O)OC(C)C (stereo unspecified),528 nM (active)
16,COc1ccc(-c2ccccc2)cc1NNC(=O)OC(C)C,832 nM (active)
